Measured values reported in the supplement of paper PMC8269313.

Tested on: 4T1
Assay: % inhibition of 4T1 cell number vs DMSO control; higher = stronger growth inhibition
Conditions: 1 µM, 3 days
Outline: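 In 96-well imaging plates whose edge wells went unused, 3000 4T1-H2B-GFP mouse breast cancer cells per well were seeded in 2% FBS medium onto plastic, denuded lung matrix, mCAF1 fibroblast-derived matrix, Matrigel (15 μg/mL) or 0.2% gelatin. Sixteen hours on, kinase inhibitors went in at 1 μM final for 3 days before formalin fixation, DAPI staining and imaging on an INCell Analyzer 2200. Counting of GFP-positive nuclei gave cell numbers, from which percent inhibition relative to control was derived.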

[1] = substrate: lung fibroblast-derived matrix
[2] = substrate: mCAF1 fibroblast-derived matrix

Row | Compound | % inhibition of 4T1 cell number (substrate: Matrigel) [%] | % inhibition of 4T1 cell number (substrate: gelatin) [%] | % inhibition of 4T1 cell number [1] [%] | % inhibition of 4T1 cell number [2] [%] | % inhibition of 4T1 cell number (substrate: plastic) [%]
1 | O=C(Nc1cccc(Nc2nccc(Nc3cccc(C(F)(F)F)c3)n2)c1)C1CC1 [Aurora Kinase Inhibitor III] | 54.8 | 74.5 | 97.8 | 15 | 63.6
2 | COc1cc2ncnc(N3CCN(C(=O)Nc4ccc(Oc5ccccc5)cc4)CC3)c2cc1OC [PDGF Receptor Tyrosine Kinase Inhibitor III] | -4.76 | -15.1 | -1.37 | 49.3 | -34.7
3 | CCCC(=O)Oc1ccc2[nH]c(C(=O)c3cc4ccccc4[nH]3)cc2c1 [PDGF Receptor Tyrosine Kinase Inhibitor II] | -18.7 | -112 | -6.16 | 1.3 | -70.2
4 | Cc1cncc2cccc(S(=O)(=O)N3CCCN(C(=O)CN)C[C@@H]3C)c12 [Rho Kinase Inhibitor IV] | -39.7 | -28.9 | 92.9 | 15.7 | -103
5 | N#Cc1c(NC(=O)c2cccc3ccccc23)sc2c1CCCC2 [JNK Inhibitor IX] | 92 | 92.5 | 2.5 | 90.8 | 86.4
6 | CC(=O)c1ccc(N2CCOCC2)cc1O [DNA-PK Inhibitor III] | 0.894 | -13.7 | -5.23 | -5.96 | -24.1
7 | COc1cc2ncnc(Nc3ccc(O)c(Br)c3)c2cc1OC [JAK3 Inhibitor II] | -13.3 | -52.6 | -6.47 | 25.3 | -53.6
8 | CSc1nc(-c2ccnc(NC(C)c3ccccc3)c2)c(-c2ccc(F)cc2)[nH]1 (stereo not given) [p38 MAP Kinase Inhibitor III] | -9.55 | -7.6 | 10.6 | 23.1 | -65
9 | Nc1nccc(-c2c(-c3ccc(F)cc3)ncn2C2CCNCC2)n1 | -17.8 | -10.4 | 11.7 | 29.5 | -59.1
10 | CC(C)[C@H](CO)Nc1nc(Nc2cc(N)cc(Cl)c2)c2ncn(C(C)C)c2n1 [Aminopurvalanol A] | 77.4 | 71.6 | -15.7 | 41.1 | 80.1
